Experiment [1] can be described thus: NCI Yeast Anticancer Drug Screen. Data for the rad50 strain (AID 155).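 Further: 0% = growth of vehicle-only cultures of the same strain.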 As to conditions: S. cerevisiae rad50 strain growth inhibition; at 50.0 µM; active compounds read high. The essentials:
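Readout: growth inhibition relative to vehicle-treated cultures. Compound exposure was carried out in a genetically defined yeast strain deficient in DNA damage repair.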

A short description of experiment [2]: NCI Yeast Anticancer Drug Screen. Data for the mec2-1 strain (AID 157). Conditions: S. cerevisiae mec2-1 strain, at 50.0 µM, active compounds read high. In outline:
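Using mec2-1 yeast: add compound, measure growth, express inhibition versus vehicle-treated cultures.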

A short description of experiment [3]: NCI Yeast Anticancer Drug Screen. Data for the sgs1 mgt1 strain (AID 161).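 Further: 0% = growth of cultures given vehicle only.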 Conditions: S. cerevisiae sgs1 mgt1 strain, at 50.0 µM, active compounds read high. The essentials:
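This yeast growth screen uses a strain with defined DNA-repair lesions; compound-treated growth is compared with vehicle-treated growth.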

Experiment [4] is described as follows: NCI Yeast Anticancer Drug Screen. Data for the cln2 rad14 strain (AID 165).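 Further: 0% = growth equal to vehicle treated cultures.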 As to conditions: S. cerevisiae cln2 rad14 strain, at 50.0 µM, active compounds read high. The essentials: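 Yeast strain cln2 rad14, bearing defects in cell cycle control and DNA repair, serves as the test system; values reflect growth inhibition compared with vehicle.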
The nature of experiment [5]: NCI Yeast Anticancer Drug Screen. Data for the bub3 strain (AID 167). Conditions: S. cerevisiae bub3 mutant strain, at 50.0 µM, active compounds read high. The essentials:
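Readout: yeast growth inhibition, expressed relative to vehicle-only wells. The test organism is a mutant strain from a panel with lesions in DNA repair or checkpoint genes.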

Experiment [6] can be described thus: NCI Yeast Anticancer Drug Screen. Data for the mlh1 rad18 strain (AID 175). Conditions: S. cerevisiae mlh1 rad18 strain growth inhibition; at 50.0 µM; active compounds read high. In outline: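 Steps: expose repair-defective yeast to compound; measure growth; express inhibition against vehicle-treated controls.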

Compounds without any hit were thinned out: in the full panel of roughly 79,000, 15% have a hit. Values without a mark were called inactive. Active and inactive are the calls of the source. No stated cut-off is given here; in the data, active means growth inhibition above about 70%; inactive means the rest.

Turning to `CCOC(=O)c1oc2cc(O)cc(O)c2c(=O)c1-c1ccc(OC)cc1`, the growth inhibition was 7.8% in experiment [1]; -30.4% in experiment [2]; 11.6% in experiment [3]; 11.1% in experiment [4]; 3.1% in experiment [5]; 0.35% in experiment [6].

Take `COCCCCCOC`: the growth inhibition in experiment [1] was 5.55%; in experiment [2], -14.8%; in experiment [3], -3.4%; in experiment [4], 6.6%; in experiment [5] it was 12.3%; in experiment [6], 1.55%.

For the molecule `Cc1ccccc1NC(=O)C(=O)C(C#N)c1ccc(Cl)cc1Cl` (centres undefined), the growth inhibition is -19.3% in experiment [1]; 6% in experiment [2]; 24.8% in experiment [3]; -19.6% in experiment [4]; 7.3% in experiment [5]; 19.9% in experiment [6].

On to `N=c1nnc2ccc(Cl)cc2n1O`, for which the growth inhibition in experiment [1] was 64.5%; in experiment [2], 4.7%; in experiment [3] it was 15.6%; in experiment [4] it was 9.65%; in experiment [5] it was -1.85%; in experiment [6] it was -5.25%.

For the molecule `C/C=C(\CC)C(C#N)(CC)C(=O)OCC` (centres undefined), the growth inhibition is 20.9% in experiment [1]; -18.4% in experiment [2]; -7.5% in experiment [3]; -6.25% in experiment [4]; -30.3% in experiment [5]; -24.8% in experiment [6].

Regarding `CCCCCCCCCCCCCCCCNc1nc(=S)cc(C)[nH]1`, the growth inhibition is -10.2% in experiment [1]; -27.6% in experiment [2]; -5.05% in experiment [3]; -14.6% in experiment [4]; -25% in experiment [5]; -10.9% in experiment [6].

Consider `O=c1n(-c2ccccc2)c(=O)n2n1C1C3C4C3C2C2(F)C4C12` (centres undefined), for which the growth inhibition in experiment [1] is -6.95%; in experiment [2] it was 14.3%; in experiment [3] it was 19.9%; in experiment [4] it was 8.6%; in experiment [5], 7.75%; in experiment [6], 9.6%.

As for `Cc1ccc(O)cc1C(=O)O`, the growth inhibition is -32% in experiment [1]; -14.7% in experiment [2]; -0.95% in experiment [3]; 8.05% in experiment [4]; -3.75% in experiment [5]; 5.4% in experiment [6].

Consider `C=CCNC(=S)/N=C\C(C(=O)OCC)=C(/O)C(=O)OCC`, for which the growth inhibition was -18.6% in experiment [1]; -18.4% in experiment [2]; -16.6% in experiment [3]; -21.7% in experiment [4]; -8.85% in experiment [5]; -29.8% in experiment [6].

In the case of `O=S(=O)(Nc1ccccc1Cl)c1ccc(F)cc1`, the growth inhibition in experiment [1] is -5.85%; in experiment [2], -16.1%; in experiment [3] it was -6.6%; in experiment [4] it was 4.7%; in experiment [5], -24%; in experiment [6], 20.9%.

For `Cc1c([N+](=O)[O-])cc(C(C)(C)C)c(OC(=O)C(Cl)(Cl)Cl)c1[N+](=O)[O-]`, the growth inhibition in experiment [1] was 58.3%; in experiment [2] it was 72.5% (active); in experiment [3] it was 73.9% (active); in experiment [4], 78.8% (active); in experiment [5], 88.9% (active); in experiment [6], 72.8% (active).

In the case of `CC1(C)CC(=O)C(N=Nc2ccccc2)=C(O)C1`, the growth inhibition in experiment [1] was 0.7%; in experiment [2] it was 2.3%; in experiment [3], -2.55%; in experiment [4], -49.4%; in experiment [5], 24.2%; in experiment [6], -0.75%.

Turning to `CC1C=CC(C)N(c2nnnn2C)N1c1nnnn1C` (centres undefined), the growth inhibition is -11.6% in experiment [1]; 9.75% in experiment [2]; 14.9% in experiment [3]; -6.3% in experiment [4]; -2.6% in experiment [5]; -3.9% in experiment [6].

In the case of `Cc1cc(Cl)ccc1Nc1nc2c(s1)C(=O)c1ccccc1C2=O`, the growth inhibition is 90.8% (active) in experiment [1]; 84.9% (active) in experiment [2]; 85.6% (active) in experiment [3]; 86.5% (active) in experiment [4]; 87.6% (active) in experiment [5]; 91.4% (active) in experiment [6].

In the case of `O=C1CC(N2CCOCC2)c2ccccc21` (centres undefined), the growth inhibition in experiment [1] was 30%; in experiment [2] it was 11.1%; in experiment [3] it was 12.6%; in experiment [4] it was -21.1%; in experiment [5], -14%; in experiment [6] it was 14.2%.

As to `CCCCc1ccncc1`, the growth inhibition in experiment [1] was 5.3%; in experiment [2], 4.55%; in experiment [3], 18.6%; in experiment [4], -25.9%; in experiment [5], 8.55%; in experiment [6], 19.6%.

Turning to `C/C(=N\NC(=S)Nc1ccc(C(=O)O)cc1)c1nccc2ccccc12`, the growth inhibition was 3.2% in experiment [1]; 1.1% in experiment [2]; 4.2% in experiment [3]; 28.9% in experiment [4]; 9.75% in experiment [5]; 7.25% in experiment [6].

As to `Cn1c(=O)c2c(nc(/N=C/c3ccncc3)n2C)n(C)c1=O`, the growth inhibition in experiment [1] was -3.35%; in experiment [2] it was -5.95%; in experiment [3], -5.9%; in experiment [4] it was -75.7%; in experiment [5], -16.8%; in experiment [6], -2.85%.

Regarding `C=CCN1C2Cc3cc(OC)c(OC)cc3C1Cc1cc(OC)c(OC)cc12`, the growth inhibition was 0.15% in experiment [1]; -19.2% in experiment [2]; -23.6% in experiment [3]; -6.45% in experiment [4]; -16.2% in experiment [5]; -10.3% in experiment [6].

In the case of `O=C1CC(c2ccc(Cl)cc2)NC(c2ccc(Cl)cc2)C1` (centres undefined), the growth inhibition in experiment [1] was 13.6%; in experiment [2], 2.35%; in experiment [3] it was 8.55%; in experiment [4] it was 11.2%; in experiment [5], 6.4%; in experiment [6], 14.8%.

For `COc1ccc2c(CCNC(C)=O)c(C(C)=O)[nH]c2c1`, the growth inhibition is -9.65% in experiment [1]; -3.25% in experiment [2]; 12.4% in experiment [3]; 15.5% in experiment [4]; -12.3% in experiment [5]; 36.1% in experiment [6].

As for `CCNc1nc2c(ncn2C2CC(O)C(COP(=O)(O)O)O2)c(=O)[nH]1` (centres undefined), the growth inhibition is 18.9% in experiment [1]; 15.2% in experiment [2]; 27.3% in experiment [3]; 11.8% in experiment [4]; 13.2% in experiment [5]; -16.1% in experiment [6].

Turning to `CSc1cc(Cl)c(C)cc1S(=O)(=O)NC(=O)NNc1cccc(C(F)(F)F)n1`, the growth inhibition in experiment [1] is 15.2%; in experiment [2] it was 5.25%; in experiment [3], 9.5%; in experiment [4], -5.4%; in experiment [5], -4.9%; in experiment [6] it was 24.6%.

For `O=c1ccc2cc(Cl)ccc2o1`, the growth inhibition in experiment [1] is 12.6%; in experiment [2], -12.9%; in experiment [3] it was -7.8%; in experiment [4] it was -16.4%; in experiment [5], 18.1%; in experiment [6] it was -20.1%.

Take `Clc1ccc(N=C2c3ccccc3CN2c2ccc(Cl)cc2)cc1`: the growth inhibition in experiment [1] was -32.6%; in experiment [2], -20.1%; in experiment [3], -14.4%; in experiment [4] it was -4.85%; in experiment [5] it was -22.3%; in experiment [6], -13.9%.

For the molecule `O=C(COc1cccc(Cl)c1)Nc1ccccc1`, the growth inhibition in experiment [1] was -2.9%; in experiment [2], -31.9%; in experiment [3], 7.85%; in experiment [4], -17.1%; in experiment [5], 39.7%; in experiment [6], 2.05%.

Consider `CCCC(=O)Nc1ccccc1`, for which the growth inhibition in experiment [1] is 18.1%; in experiment [2] it was -15.8%; in experiment [3], 8.75%; in experiment [4], 7%; in experiment [5] it was -4.75%; in experiment [6], 19.6%.

As to `N#CC(c1ccc(Cl)cc1)c1ccc(N(CCO)CCO)cc1` (centres undefined), the growth inhibition was 9.4% in experiment [1]; 1.25% in experiment [2]; 2.75% in experiment [3]; 5.85% in experiment [4]; -12.1% in experiment [5]; 13.8% in experiment [6].

As for `CC(=O)Nc1ccc2nc(N)sc2c1`, the growth inhibition in experiment [1] was 13%; in experiment [2], 5.55%; in experiment [3] it was -16.1%; in experiment [4] it was -3.65%; in experiment [5] it was 3.8%; in experiment [6], 6.6%.

In the case of `COc1ccc(C2OC(=N)C(=S)N2C)cc1O` (centres undefined), the growth inhibition in experiment [1] was -5.9%; in experiment [2], -15.6%; in experiment [3], -13.2%; in experiment [4] it was -22.7%; in experiment [5], 2.5%; in experiment [6], -4.15%.

For the molecule `O=C1OC(=O)C2C3C=CC(C3)C12` (centres undefined), the growth inhibition was 17.2% in experiment [1]; -5.35% in experiment [2]; 23.1% in experiment [3]; -20.4% in experiment [4]; -1.45% in experiment [5]; 21.4% in experiment [6].

Regarding `OCCSCc1cc2c(cc1Br)OCO2`, the growth inhibition in experiment [1] was -29.5%; in experiment [2], -2%; in experiment [3], -11.8%; in experiment [4] it was 19.8%; in experiment [5], 12.4%; in experiment [6], 2.15%.

On to `C/C(=N\NC(=S)N1CCC(C)CC1)c1nccnc1C`, for which the growth inhibition is 6.1% in experiment [1]; 7.85% in experiment [2]; 11.4% in experiment [3]; 28.1% in experiment [4]; 8.95% in experiment [5]; 17.7% in experiment [6].

Take `C=C1C(=O)C23C(O)CC4C5(C)CCCC4(C(O)OC5)C2C(OC(C)=O)CC1C3O` (centres undefined): the growth inhibition was 10.3% in experiment [1]; 8.45% in experiment [2]; 11.4% in experiment [3]; 10.1% in experiment [4]; -7.3% in experiment [5]; 0.75% in experiment [6].

Turning to `COc1ccc(CCn2nccc2C)cc1`, the growth inhibition in experiment [1] is -60.9%; in experiment [2], -4%; in experiment [3] it was -4.3%; in experiment [4] it was -17.9%; in experiment [5], -9.4%; in experiment [6] it was -18.4%.

On to `N#CC1=C(N)N(c2ccccc2)C(c2ccccc2)C1(C#N)C#N` (centres undefined), for which the growth inhibition is 6.45% in experiment [1]; 14.2% in experiment [2]; -8.3% in experiment [3]; -4.9% in experiment [4]; -22.9% in experiment [5]; -4.75% in experiment [6].

As to `NCC(c1ccccc1)C1CCCCC1` (centres undefined), the growth inhibition in experiment [1] is 13.2%; in experiment [2] it was -2.35%; in experiment [3], 5.05%; in experiment [4] it was -7.5%; in experiment [5] it was -3.9%; in experiment [6] it was 15%.

As to `O=c1[nH]n(Cc2ccccn2)c2ccc([N+](=O)[O-])cc12`, the growth inhibition in experiment [1] was 4.1%; in experiment [2], -7.8%; in experiment [3], -26.8%; in experiment [4], 0.95%; in experiment [5], 6.45%; in experiment [6], -14.2%.

`COc1ccc(CNc2ccccc2)cc1OC`: the growth inhibition was -6% in experiment [1]; 7.95% in experiment [2]; -3% in experiment [3]; -33.6% in experiment [4]; -9.15% in experiment [5]; -40% in experiment [6].
